Pf growth 48h – Primary qHTS for delayed death inhibitors of the malarial parasite plastid, 48 hour incubation | Potency, µM (series often up to 28.7 µM), inactives show at the top dose activity change, negative = inhibition, actives largely listed as inhibitors | P. falciparum luciferase growth in erythrocytes, 48 h | actives 5.9% (n = 310,000); also: potency is read from the fitted curve at half-maximal effect; % is scaled to controls: 0 for no effect and ±100 for the full control effect
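Compounds are pin-transferred into medium, infected erythrocytes (2% hematocrit, 0.1% parasitemia final) are added, and plates sit one parasite generation at 37 C in 5% CO2. Detection reagent is then added and luminescence measured.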
CHX counter – Cycloheximide Counterscreen for Small Molecule Inhibitors of Shiga Toxin | max response, % | actives 12% (n = 300,000) | cell reporter, cycloheximide protein synthesis inhibition counterscreen; in the data active = max response mostly above about 13%, no sharp cut-off; inactive = mostly below about 14%; also: read at 38.3 µM for the half of the compounds with a filed dose; 0% is about no effect
SARS PLpro yeast – qHTS of Yeast-based Assay for SARS-CoV PLP. Potency, µM (highest dose often 32.9 µM), without a hit: top-dose activity, positive = growth rescue, hits mostly activators. S. cerevisiae expressing SARS-CoV PLpro, growth rescue. actives 0.19% (n = 330,000); calls by dose curve; also: potency is read from the fitted curve at half-maximal effect; 0% is about no effect; nearly all actives have a fitted effect of over 55% in size
Shiga toxin inh – A qHTS for Small Molecule Inhibitors of Shiga Toxin; Vero cells, Shiga toxin protein synthesis inhibition reporter; inhibition, % at 38.7 µM; actives 9.2% (n = 290,000); AID 2315, 2010; in the data active = inhibition mostly above about 28%, no sharp cut-off; inactive = mostly below about 43%; also: 0% is about no effect
Pf growth 96h – Primary qHTS for delayed death inhibitors of the malarial parasite plastid, 96 hour incubation | P. falciparum luciferase reporter growth, 96 h | Potency, µM (doses to about 28.7 µM), inactives show at the top dose activity change, negative = inhibition, most hits filed as inhibitors | actives 6.9% (n = 320,000) | AID 504834, 2011; also: potency is read from the fitted curve at half-maximal effect; % is scaled to controls: 0 for no effect and ±100 for the full control effect
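P. falciparum expressing integrated firefly luciferase, in erythrocytes at 2% hematocrit, 0.05% parasitemia, incubated with compounds 96 h at 37 C, 5% CO2. Growth inhibition read as loss of luminescence; two-generation exposure targets delayed-death apicoplast inhibitors.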
AMA1-RON2 inh – qHTS for Inhibitors of AMA1-RON; Towards Development of Antimalarial Drug Lead: Primary Screen; Plasmodium falciparum AMA1 (3D7) - RON2 peptide interaction; AlphaScreen AMA1-biotinylated RON2 peptide binding; Potency, µM (doses to about 58.2 µM), inactives show top-dose activity change, negative = inhibition, most hits filed as inhibitors; actives 0.2% (n = 360,000); AID 720542, 2013;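 also: potency is read from the fitted curve at half-maximal effect; 0% = vehicle wells and -100% = peptide control; nearly all actives have a fitted effect of over 45% in size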
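AMA1 (3D7) with his tag at 25 nM final met compounds first, then biotinylated RON2 peptide at 25 nM; detection used donor plus acceptor beads, 10 µg/mL apiece, read by AlphaScreen after 30 min at room temperature.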
* hit, by the source's call; i = inactive; ? = inconclusive; . = not tested or not shown; ! = not confirmed by another sample; [ ] = dose if it differs, or a comment. Rows were chosen to be rich in hits. Some 19% of all compounds tested hit in one or more screens of this group. Unless noted, calls follow the shape of the dose curve; as a rule, active = well fitted curve in the direction sought with a large enough effect; inconclusive = small, poorly fitted or top-dose-only effect, or another doubt; inactive = no such curve, though single readings can be large; an effect the other way counts as inactive or inconclusive.

SMILES | Pf growth 48h | CHX counter | SARS PLpro yeast | Shiga toxin inh | Pf growth 96h | AMA1-RON2 inh
COc1cc2c(cc1OC)CN(c1ccc(C(F)(F)F)cn1)CC2 | 19% | 21* | -6% | 53* | 38% | -11%
Cc1nonc1OCCNC(=O)C12CC3CC(CC(C3)C1)C2 | 5% | -3 | -7% | -4 | . | 12%
CC(C)c1onc(C(=O)N2CCN(c3ccccc3)CC2)c1[N+](=O)[O-] | 5.2µM* | 1 | -3% | -5 | ? | -8%
CC(Sc1ccc(S(=O)(=O)N(C)C)cn1)C(=O)NC1CCCC1 (stereo not drawn) | 26% | . | 0% | . | 7% | 4%
Cc1cccn2c(NCc3ccc4c(c3)OCO4)c(-c3ccc(O)cc3)nc12 | 4.1µM* | 11 | -1% | -12 | i | -1%
COc1cccc(N2CCN(CC(=O)Nc3ccc(S(=O)(=O)N4CCCCCC4)cc3)CC2)c1 | 12µM* | . | 0% | . | ? | -4%[11.6 µM]
CC1CCC2C(C)C(=O)OC3OC4(C)CCC1C32OO4 (stereo not drawn) | 0.0033µM* | -7 | -2% | 9 | 16% | -1%
Cc1ccc(C)c(Cn2c3ccccc3c3cnn(CC(=O)NCCCN4CCOCC4)c(=O)c32)c1 | 13µM* | -5 | -1% | -11 | ? | 11%
O=c1[nH]c(C2CCCN(S(=O)(=O)c3ccccc3)C2)nc2c1nnn2Cc1ccccc1F (stereo not drawn) | 10µM* | -1 | 5% | -3 | 10% | 6%
Cc1ccc(NC(=O)C(=O)NCCOc2ccccc2Cl)cc1 | 9% | -1 | -1% | 9 | -31% | 13%
CN1C2CCC1CC(OC(c1ccccc1)c1ccc(Cl)cc1)C2 (stereo not drawn) | 4.8µM* | . | . | . | 9% | .
CCOC(=O)CCCCCNC(=O)c1ccc(F)cc1F | . | . | . | . | . | 0%
Cc1onc(-c2ccccc2)c1C(=O)Nc1ccc2c(C)cc(=O)oc2c1 | ? | 0 | -2% | 14 | ? | 4%
Cc1nc2ccc(NC(=O)c3ccc(Cl)nc3)cc2s1 | -16% | 18* | 2% | 24 | ? | 10%
CCOC(=O)c1c(NC(NC(=O)C(C)C)C(Cl)(Cl)Cl)sc2c1CCC2 (stereo not drawn) | ? | 15* | -30% | 35 | 67% | 15%
C=CCn1c(=O)/c(=C2/Sc3ccccc3N2CC)s/c1=C1/C(=O)NN=C1C | 15µM* | 15 | 0% | -6 | 89% | .
O=C(Nc1ccc(F)cc1)OCCN1CCN(Cc2ccccc2)CCC1=O | -3% | 11*! | 1% | 22 | -4% | 8%
CN(C)/C=N/NC(=O)c1ccccc1Cl | -14% | -2 | 0% | 9 | -12% | -11%
COc1ccccc1CNC(=O)COC(=O)Cn1cnc2c1c(=O)n(C)c(=O)n2C | . | . | . | . | . | -11%
CCCC(=O)Nc1ccc(-c2nc3cc(C)ccc3o2)cc1 | 57% | 31* | -5% | 70* | . | -19%
Cc1ccc(-n2nc(C(=O)N/N=C/c3cccc(C(F)(F)F)c3)c3ccccc3c2=O)cc1C | -20% | -3 | 4% | -1 | 1% | -4%
CC(=O)C1=C(O)C(=O)N(c2cccc(Br)c2)C1c1ccccc1Cl (stereo not drawn) | 0% | -2 | 2% | -2 | ? | -5%
CC(Cc1ccccc1Sc1ccc(O)cc1)N(C)C (stereo not drawn) | 13µM* | -1 | 0% | -11 | . | -8%
CSc1nc(C)nc(N/C=C(\C#N)S(=O)(=O)c2ccccc2Cl)n1 | 33% | -2 | 0% | -8 | -6% | -5%
